# Source: PubChem BioAssay AID1029 (Sanford-Burnham Center for Chemical Genomics, 2008)
# Among all 110,000 compounds or so, about 80 (0.07%) were called active. This is one part of a sample in which actives are shown more often than they occur.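 Rule for the calls: active = inhibition above the mean of the plate negative controls plus 5 SD (cut at about 13% in these data); inactive = the rest.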
# Test: inhibitors of macrophage phagocytosis, primary screen, imaging, J774A.1 cells, IgG beads (AID 1029);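 note: phagocytic index as fraction of beads internalized from green versus red external bead signal; plate controls were DMSO negative control for no effect and cytochalasin-D positive control for full effect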
# Conditions: J774A.1 macrophage IgG-bead phagocytosis, at 5 µM, stronger effect = higher value
row,SMILES,inhibition
1,CCOC(=O)C(O)(c1ccc(N)c(OC)c1)C(F)(F)F (centres undefined),-1.1% (inactive)
2,CCOC(=O)C(O)(c1ccc(NC(=O)c2ccco2)c(OC)c1)C(F)(F)F (centres undefined),2.8% (inactive)
3,CN(C)C(=O)Oc1ccc(OCc2cccc[n+]2C)cc1,-2.17% (inactive)
4,O=c1[nH]c(=S)n(C2CC2)c(O)c1/C=N/N1CCOCC1,-3.16% (inactive)
